# Laboratory results taken from article PMC4336329 (PLoS ONE, 2015).
# Among all 310,000 compounds or so, about 14,000 (4.5%) showed an effect of 50% or more. The effect is printed as a negative number. Only a selection was taken, and strong results are over-represented in it overall.
# Molecular target: human ether-à-go-go-related gene (hERG) potassium channel (human, UniProt Q12809)
# Test: primary screen, population patch clamp on CHO cells stably expressing hERG; higher = less effect of the substance
# 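Further: peak tail current of the secondary pulse compared with the same well before compound.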
# Chain of human ether-à-go-go-related gene (hERG) potassium channel (Q12809 whole entry, looked up): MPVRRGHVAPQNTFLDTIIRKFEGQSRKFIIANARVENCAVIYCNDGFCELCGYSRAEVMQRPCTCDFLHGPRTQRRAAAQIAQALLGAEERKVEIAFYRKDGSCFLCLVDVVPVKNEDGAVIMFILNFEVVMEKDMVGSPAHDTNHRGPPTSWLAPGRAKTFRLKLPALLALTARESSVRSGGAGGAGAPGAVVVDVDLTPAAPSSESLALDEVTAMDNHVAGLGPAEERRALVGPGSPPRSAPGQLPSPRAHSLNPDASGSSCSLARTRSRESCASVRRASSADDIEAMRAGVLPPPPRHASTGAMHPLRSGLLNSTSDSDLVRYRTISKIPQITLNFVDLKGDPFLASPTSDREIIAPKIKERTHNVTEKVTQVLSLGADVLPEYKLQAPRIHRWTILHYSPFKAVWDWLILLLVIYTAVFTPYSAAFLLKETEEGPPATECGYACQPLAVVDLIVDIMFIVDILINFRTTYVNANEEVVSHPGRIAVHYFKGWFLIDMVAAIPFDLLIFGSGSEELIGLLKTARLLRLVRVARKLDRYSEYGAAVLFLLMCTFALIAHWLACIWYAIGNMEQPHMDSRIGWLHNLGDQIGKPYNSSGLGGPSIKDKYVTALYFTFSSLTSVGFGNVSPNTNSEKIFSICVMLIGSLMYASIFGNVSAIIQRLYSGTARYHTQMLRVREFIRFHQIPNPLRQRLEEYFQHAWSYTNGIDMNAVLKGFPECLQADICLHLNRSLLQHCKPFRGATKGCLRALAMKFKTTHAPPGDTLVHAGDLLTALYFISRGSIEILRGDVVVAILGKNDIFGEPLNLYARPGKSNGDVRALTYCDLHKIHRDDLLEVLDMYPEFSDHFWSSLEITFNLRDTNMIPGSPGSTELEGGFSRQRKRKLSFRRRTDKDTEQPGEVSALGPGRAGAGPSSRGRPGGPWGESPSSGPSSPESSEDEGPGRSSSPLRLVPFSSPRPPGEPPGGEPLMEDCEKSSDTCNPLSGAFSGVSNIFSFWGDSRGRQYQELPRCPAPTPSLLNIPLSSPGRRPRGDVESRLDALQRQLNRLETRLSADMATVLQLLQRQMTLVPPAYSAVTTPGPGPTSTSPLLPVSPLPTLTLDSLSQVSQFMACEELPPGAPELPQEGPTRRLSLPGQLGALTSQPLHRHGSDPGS
row,Compound,"hERG current change (%, negative = inhibition) at 10uM [%]"
1,CCOC(=O)N1CCN(Cc2nc3cc([N+](=O)[O-])ccc3n2C)CC1,-24.5
2,CCOC(=O)N1CCN(S(=O)(=O)c2ccc(C(=O)N(CCCN(C)C)c3nc4ccc(Cl)cc4s3)cc2)CC1.Cl,-58.4
3,COc1ccc(CN2CCCC(C(=O)Nc3cccc(-n4cnnn4)c3)C2)c(C)c1C (stereo not drawn),-62.7
4,O=C(CSc1cc([N+](=O)[O-])cc(S(=O)(=O)Cc2ccccc2)c1)NC1CC1,-9.88
5,CCN(CC)C(=O)NC1CC2CCCC(C1)N2Cc1ccccc1 (stereo not drawn),-6.25
6,CC(=O)N(CCc1ccccc1C)Cc1cc2ccc(C)cc2[nH]c1=O,-18.3
7,O=C(c1cc(COc2c(F)cccc2F)on1)N1CCN(C2CCCCC2)CC1,-52
8,CC(=O)Nc1ccc2c(c1)ncn2-c1ccccc1,3.72
9,Cc1cc(C)c(Cn2ncn(-c3ccc(Br)cc3)c2=O)c(C)c1,19.4
10,COc1ccc(N/C=C(\C(C)=O)c2ccc(OC)c(OC)c2)cc1OC,18.2
11,Cc1ccc(S(=O)(=O)N2[C@@H](c3ccc(Cl)cc3)C(C(=O)O)=CC[C@H]2c2ccc(Cl)c(Cl)c2)cc1,11.1
12,CC1CCN(C(=O)COC(=O)c2cc([N+](=O)[O-])ccc2N2CCOCC2)CC1,-15
13,Cc1ccc(S(=O)(=O)N2CCCCC2CCNC(=O)C(=O)NCCc2ccco2)cc1 (stereo not drawn),-33.1
14,COc1ccccc1-c1nc(C(=O)NCC2CCCO2)cc2c1[nH]c1ccccc12 (stereo not drawn),-29
15,CC1CC(C)CN(CCCNC(=O)CN2C(=O)CSc3ccc(S(=O)(=O)N4CCCCC4)cc32)C1 (stereo not drawn),-50.2
16,Cc1cccc2c(=O)oc(-c3ccccc3Cl)nc12,14.2
17,Cc1nn(C)c(C)c1/C=C(/C(=O)C(C)(C)C)n1cncn1,28.5
18,O=C(CCCOc1ccc(Cl)cc1Cl)Nc1ccccn1,24.2
19,CC(=O)c1c(N2CCN(c3ccccc3)CC2)nc(=S)n(-c2ccccc2)c1C,-20.1
20,Cn1c(=O)c2[nH]c(COc3ccc(C(C)(C)C)cc3)nc2n(C)c1=O,-55.1
21,CCC(CC)CN1C(Nc2ccccc2)=NC[C@@H]1CC(C)C,-58.2
22,Cc1cc(=O)oc2c(CN3CCCC3)c(O)c(Cl)cc12,5.35

row,Compound,"hERG current change (%, negative = inhibition) at 10uM [%]"
1,CC1CCN(C(=O)COC(=O)c2ccc(=O)n(Cc3ccccc3)n2)CC1,-0.635
2,CCOc1ccc(N(C)S(=O)(=O)c2ccc(C)c(C(=O)NCc3ccccc3OC)c2)cc1,-6.23
3,COC(=O)c1[nH]c2cc(OC)ccc2c1NC(=O)CN1CCN(c2cccc(C)c2)C(C)C1 (stereo not drawn),-0.154
4,OCCN1CCN(c2nc(-c3ccccc3O)nc3ccccc23)CC1,-25.1
5,Cl.NCCOc1ccccc1-c1ccccc1,-11.1
6,Cc1cc(S(=O)(=O)N2CCN(c3ccccc3C)CC2)ccc1F,1.78
7,CCN(CC(=O)NCc1ccc(Cl)cc1)C(=O)/C=C/c1cccs1,-49.1
8,Cc1ccc(CNC(=O)C2C3C=CC(C3)C2C(=O)O)cc1 (stereo not drawn),-3.26
9,O=C(NCc1ccccc1CN1CCCC1)c1cc2cc(Cl)ccc2o1,-74.6
10,C/C(=N\N1CCCCC1)c1c(O)[nH]c(=O)[nH]c1=O,-11
11,Cc1cc(NCCCN(C)C)n2c(nc3ccccc32)c1C#N,-1.49
12,O=C1C2ON(c3ccccc3)C(c3cccnc3)C2C(=O)N1Cc1ccccc1 (stereo not drawn),-50.8
13,O=C1CN(c2nc(-c3ccccc3)c3cc(Cl)ccc3n2)c2ccccc2N1,13.1
14,CCN(CC)CCNC(=O)c1ccc(Sc2ccc(Cl)cc2)c(NC(C)=O)c1,-61.7
15,CSc1ccc(CN2CCN(C3CCCC3)C(CCO)C2)cc1 (stereo not drawn),-53.8
16,COc1ccc(OC)c(N(CC(=O)NCCSCc2ccco2)S(=O)(=O)c2ccc(OC)c(OC)c2)c1,-22.6
17,C=CCNC(=S)Nc1ccc(OC)c(S(=O)(=O)N2CCOCC2)c1,-10.3
18,CN(Cc1ccccc1)C(=S)Nc1cccnc1,9.05
19,O=C(NCc1ccc(F)cc1)c1ccc(N2CCOCC2)c([N+](=O)[O-])c1,-39.6
20,CC(C)C(NS(=O)(=O)/C=C/c1ccccc1)C(=O)NCc1ccc(F)cc1 (stereo not drawn),25.3
21,Nc1ccc(C(=O)Nc2cccc(NC(=O)c3ccc(N)cc3)c2)cc1,17.7
22,CN1CCN(C(=O)c2cc3sccc3n2CC(=O)c2ccccc2)CC1,-27.6

row,Compound,"hERG current change (%, negative = inhibition) at 10uM [%]"
1,CN1CCN(c2oc(-c3ccccc3F)nc2S(=O)(=O)c2ccc(Cl)cc2)CC1,-57.6
2,Cc1nc2ccc(C(=O)N/N=C/c3ccccc3O)cc2[nH]1,9.25
3,O=C(Cc1cn(Cc2cccc(Cl)c2)c2ccccc12)N1CCCCCC1,-4.89
4,CCOc1ccccc1C(=O)NCc1ccc2c(c1)OCO2,-12.1
5,Cc1ccc(-c2csc3ncnc(N4CCN(C)CC4)c23)cc1C,-18.7
6,CC(=O)N/C(=C\c1ccccc1)C(=O)N1CCOCC1,20.1
7,S=c1[nH]nc(COc2ccccc2)n1/N=C/c1ccc(Cl)cc1,22.4
8,O=C(CN1CCN(Cc2ccc3c(c2)OCO3)CC1)c1c[nH]c2ccccc12,-63.5
9,O=C(O)CCC(=O)NC1CCCCC1,6.89
10,O=C(Nc1ccc(Cl)cc1)N1CCN(Cc2ccc3c(c2)OCO3)CC1,-27.6
11,Cc1cc(C)c(C(CC(=O)c2cccs2)C(C#N)C#N)c(C)c1 (stereo not drawn),-23.9
12,CC1CN(C(=O)c2ccc(NS(=O)(=O)c3ccc(F)cc3)cc2)CC(C)O1 (stereo not drawn),3.67
13,Cc1sc(NC(=S)NC(=O)c2ccc(C(C)(C)C)cc2)c(C#N)c1C,6.48
14,O=C(COC(=O)c1cccc(Br)c1)Nc1cccc2c1C(=O)c1ccccc1C2=O,4.56
15,CCOc1cc(/C=N/NC(=O)c2ccncc2)ccc1OS(C)(=O)=O,-3.33
16,Oc1c(Cl)cc(Cl)cc1C=Nc1ccc2c(c1)OCCO2,21.2
17,Cn1cccc1-c1nc2ccccc2n1Cc1ccccc1,-29.1
18,COC(=O)c1[nH]c2ccccc2c1NC(=O)C(C)N1CC(C)OC(C)C1 (stereo not drawn),5.31
19,CCCN1CCN(C(=O)CCc2nnc3ccc(N4CCN(c5cccc(OC)c5)CC4)nn23)CC1,-54.9
20,COc1ccc2[nH]c(=O)c(CN(Cc3ccccc3)Cc3nnnn3CC3CCCO3)cc2c1 (stereo not drawn),-4.75
21,CCc1ccc(C(=O)COC(=O)CNC(=O)Cc2ccccc2)cc1,0.382
22,CSc1nsc(SCC(=O)Nc2nc3ccccc3s2)n1,9.66

row,Compound,"hERG current change (%, negative = inhibition) at 10uM [%]"
1,COC(=O)c1cccc(NC(=O)C23CC4CC(C2)CC(n2cncn2)(C4)C3)c1,-25.4
2,Cc1cc(N2CCC(C(=O)NC3CCCCC3)CC2)nc(-c2ccccc2)n1,-49.6
3,O=C(Nc1cccc(C(F)(F)F)c1)c1cccnc1,-21.3
4,Cc1ccc(NC(=S)N=Nc2c(O)[nH]c3ccccc23)cc1,9.41
5,O=C(CCC1N=C2c3ccccc3N=C(SCc3ccccc3Cl)N2C1=O)NCc1ccco1 (stereo not drawn),-32.4
6,CC(C)(C)c1ccccc1OCC(O)CN1CCN(c2ccccn2)CC1.Cl (stereo not drawn),-48.8
7,N=c1c2c(ncn1Cc1ccco1)Oc1c(ccc3ccccc13)C2c1ccccc1 (stereo not drawn),-26.5
8,Cc1cc(N2CC34C=CC(O3)C(C(=O)O)C4C2=O)no1 (stereo not drawn),2.22
9,COc1cc2c(cc1NC(=O)c1cc(-c3cccnc3)nc3ccc(C)cc13)oc1ccccc12,8.86
10,CCn1c(=O)c(C(=O)CN2CCc3ccccc32)c(N)n(Cc2ccccc2)c1=O,19
11,O=C(CSc1nc(C(F)(F)F)cc(=O)[nH]1)N1CCCC1,19
12,O=C(c1ccco1)N1CCN(C(=O)c2ccc(-c3ccccc3Cl)o2)CC1,-67.6
13,C=CCn1c(SCC(=O)NC(=O)c2cccc([N+](=O)[O-])c2)nnc1-c1ccccc1F,-15.5
14,CCCCn1c(SCC(=O)Nc2ccc3c(c2)CCC3)nc2ccccc2c1=O,-33.6
15,CCN1CCN(Cc2nc(N)nc(Nc3ccc(C)c(C)c3)n2)CC1,-65.8
16,Cc1nc2scc(-c3ccccc3)c2c(=O)n1N,-1.43
17,O=C(CSc1ccccc1Cl)N1CCC(c2nc3ccccc3s2)CC1,-7.4
18,Cc1ccccc1NC(=O)C1CCN(c2cnccn2)CC1,-14.7
19,CCC(C)NC(=O)CSc1nc2ccccc2c(=O)n1CCCN1CCCCC1 (stereo not drawn),-13.8
20,CCCn1c(=O)n(C)c(=O)c2c(SCC(=O)NCC(c3ccccc3)N(C)C)nc(CC(C)C)nc21 (stereo not drawn),-66.1
21,FC(F)(F)c1cccc(Cc2noc(CN3CCC(c4ccncc4)CC3)n2)c1,-66.2
